Reference: PubChem BioAssay AID1377 (University of Pittsburgh Molecular Library Screening Center, 2008)
In all, about 220,000 compounds went through this assay and about 830 (0.38%) were called active.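 The calls were made as follows: active = activation, scaled between plate controls, above about 75% (limit read from the data); inactive = activation under that limit.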 Many of the other results were omitted from the sample, so actives are more common in it than they were.

Assay: inhibitors of zVAD-triggered necroptosis, primary screen, L929 cells (AID 1377);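 also: 0% = zVAD with DMSO and 100% = DMSO alone without zVAD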
Conditions: ATP luminescence, 24 h, at 10 µM, hits give high values; with zVAD 60 µM unless noted

| Compound | viability rescue |
| --- | --- |
| Fc1ccc2c(c1)C(c1cccnc1)=NNC(c1cccs1)=N2 | 0.66% (inactive) |
| Cc1ccccc1NC(=O)CNc1ccccc1N1CCCCC1 | 0.17% [with zVAD 20 µM] (inactive) |
| CCn1c(SCCC(C)C)nnc1-c1c[nH]c2ccccc12 | 81.2% [with zVAD 20 µM] (active) |
| Cc1cc(C)cc(NS(=O)(=O)c2ccc(F)cc2)c1 | 0.04% (inactive) |
| COc1ccccc1OCc1ccc(C(=O)N2CCN(C)CC2)o1 | 0.99% (inactive) |
| CC1CCCCC1NC(=O)CO/N=C/c1ccc(OC(F)F)cc1 (stereo not drawn) | 0.48% (inactive) |
| O=C(Cn1cnc2ccccc2c1=O)Nc1cccc(S(=O)(=O)N2CCCCC2)c1 | 2.04% (inactive) |
| Clc1cc(-c2ccc(/C=N/n3cnnc3)o2)ccc1Br | -0.31% (inactive) |
| Cn1c2ccc(F)cc2c2nnc(NN)nc21 | 1.53% (inactive) |
| CCC(C)Sc1nnc(-c2c[nH]c3ccccc23)n1CCOC (stereo not drawn) | 2.86% [with zVAD 20 µM] (inactive) |
| CC(NC(=S)NC1CCCCC1)C(c1ccccc1)N1CCOCC1 (stereo not drawn) | -0.76% (inactive) |
| CC1CCCC(C)N1CCCNC(=O)c1cc2c(=O)n(C)c3ccccc3c2n1C (stereo not drawn) | 80.8% [with zVAD 20 µM] (active) |
| O=C(C/C(=N\NC(=O)c1ccccc1Br)C(F)(F)F)c1cccs1 | 0.26% (inactive) |
| Cn1ccc(NC(=O)Nc2ccc(Cl)cc2)n1 | 75.5% (active) |
| CC(=O)Nc1cccc(-c2csc(Nc3cccc(C)n3)n2)c1 | 0.49% [with zVAD 20 µM] (inactive) |
| CC(=O)Oc1ccc(C(=O)Nc2nccs2)cc1 | 101% [with zVAD 20 µM] (active) |
| O=C(Nc1cccc(-c2nc3ccccc3[nH]2)c1)c1ccc(C(=O)Nc2cccc(-c3nc4ccccc4[nH]3)c2)cc1 | 0.11% (inactive) |
| COCCN1C2=C(COC(C)(C)C2)C(=S)NC1c1ccccc1 (stereo not drawn) | 0.35% (inactive) |
| C=CCNC(=O)CC12CC3CC(C1)CC(CC(=O)NCC=C)(C3)C2 | 0.48% (inactive) |
| CCc1cc2c(=O)c(-c3nc4ccccc4n3C)c(CCCC(=O)O)oc2cc1OC(=O)C(C)(C)C | 3.54% (inactive) |
| COc1ccc(/C(N)=N/OC(=O)Cc2ccccc2)cc1 | 0.52% (inactive) |
| Cc1cccc(NC(=O)/C=C/c2ccc3c(c2)OCO3)n1 | 0.85% [with zVAD 20 µM] (inactive) |
| CC1CCCC(C)N1/N=C/c1ccccc1OC(F)F (stereo not drawn) | 2.14% (inactive) |
| CCc1ccccc1N1CN(Cc2ccco2)CNC1=S | 0.22% (inactive) |

| Compound | viability rescue |
| --- | --- |
| Cc1ccc(NC(=O)NC2CCCCC2)cc1S(=O)(=O)N1CCOCC1 | 75.4% (active) |
| CCC1CCCCN1CCCNC(=O)c1cc2c(Cl)nc3ccccc3c2s1 (stereo not drawn) | 18% (inactive) |
| O=C(Cc1coc2ccc3ccccc3c12)NCc1cccs1 | 0.48% (inactive) |
| Cc1cccc(NC(=O)Nc2ccc3c(c2)OCO3)n1 | 75.5% (active) |
| O=C(/C=C/c1ccccc1)c1ccccc1O | 1.78% (inactive) |
| Cc1nn(C)cc1CNC(=O)Nc1ccc(Cl)cc1 | 0.19% (inactive) |
| Cc1ccc(CNC(=O)CCNS(=O)(=O)c2ccc(Br)s2)cc1 | 3.55% (inactive) |
| Cc1ccc(C(=O)Nc2ccccc2C(=O)NC2CCCCC2)cc1S(=O)(=O)N1CCOCC1 | -0.61% (inactive) |
| O=C(c1ccco1)N1CCN(CCOc2ccccc2)CC1 | -0.6% (inactive) |
| O=C(NC(=S)Nc1ccc2oc(=O)ccc2c1)c1ccc(-c2cccc(Cl)c2Cl)o1 | 0.38% (inactive) |
| Cc1[nH]c(=O)c(C(=O)/C=C/c2ccccc2)c2c1CCCC2 | 79.8% [with zVAD 20 µM] (active) |
| COc1ccc(C(CCN(Cc2ccc(OC)c(OC)c2)C(=O)CCl)c2ccccc2)cc1 (stereo not drawn) | 36.4% [with zVAD 20 µM] (inactive) |
| C=CCO/N=C/C1=C(O)C(C(=O)OC)C(C)(C)CC1=O (stereo not drawn) | 4.04% (inactive) |
| Cc1cccc(NC(=O)CSc2nc3c(c(=O)[nH]2)CCCC3)c1C | 0.25% (inactive) |
| Cc1ccc(NC(=O)COc2ccc(-n3ccnc3)cc2)cc1Cl | 76.3% [with zVAD 20 µM] (active) |
| COC(=O)C1=C(C)N(C(C)c2ccccc2)C(=O)/C1=C\c1ccco1 (stereo not drawn) | 10.9% (inactive) |
| Cc1ccc(NC(=O)c2ccccn2)cc1S(=O)(=O)N1CCOCC1 | 1.5% (inactive) |
| CC(=O)c1cc(C#N)c(SCC(=O)Nc2nccs2)nc1C | 82.9% (active) |
| COc1ccccc1-n1cnc2cc(C(=O)NCC3CCCO3)ccc21 (stereo not drawn) | 1.84% (inactive) |
| Cc1cc(C)nc(NNC2=CC(=O)CC(C)(C)C2)n1 | 0.66% (inactive) |
| Cc1cc(NC(=O)Nc2ccc(Cl)cc2)n(-c2ccccc2)n1 | 22.9% (inactive) |
| CN(C(=O)CCn1c(=S)oc2ccccc21)C1CCCCC1 | 0.16% (inactive) |
| CCOC(=O)N1CCN(C(=O)CNC(=O)Cc2ccc(Cl)cc2)CC1 | 80.3% (active) |
| O=C(COC(=O)c1ccc(Cl)nc1)NCc1cccs1 | 1% (inactive) |

| Compound | viability rescue |
| --- | --- |
| CCOC(=O)N1CCN(C(=O)CSc2ccc(Cl)cc2)CC1 | -0.42% [with zVAD 20 µM] (inactive) |
| O=C(c1ccncc1)c1ccc([N+](=O)[O-])cc1 | 1.69% (inactive) |
| CCC(=O)c1ccc(OCC(=O)Nc2ccc3nc(C)sc3c2)cc1 | 0.76% (inactive) |
| CC(=O)NCCC(=O)Nc1cc(S(=O)(=O)N2CCOCC2)ccc1N1CCOCC1 | 0.76% (inactive) |
| CC(C)NC(=O)NC(=O)COC(=O)c1ccc(NC(=O)CC#N)cc1 | 78.9% (active) |
| Cc1ccc(NC(=O)c2ccc(Oc3ncccn3)cc2)cc1 | 3.02% (inactive) |
| CCOc1ccc(C(=O)Nc2nccs2)cc1[N+](=O)[O-] | 80.9% (active) |
| COc1ccccc1NC(=O)CSc1nnc(-c2ccoc2C)n1CCc1ccccc1 | -0.28% [with zVAD 20 µM] (inactive) |
| Cc1ccc2cc(/C=N/Nc3ccc(C(=O)O)cc3)c(Cl)nc2c1 | 1.59% (inactive) |
| CCOc1cccc2c1OC1(CCCCC1)N1N=C(c3cccnc3)CC21 (stereo not drawn) | 1.15% (inactive) |
| Cc1ccc(NC(=S)NC(=O)/C=C/c2ccc(Cl)cc2)cc1 | 0.00667% (inactive) |
| C[C@@H]1C[C@@H]2O[C@H]2/C=C\C=C\C(=O)Cc2c(Cl)c(O)cc(O)c2C(=O)O1 | 83% (active) |
| COc1ccc(C(=O)NNC(=O)c2cnccn2)cc1[N+](=O)[O-] | -0.17% (inactive) |
| COc1cc(NS(=O)(=O)c2ccc(N/C=C(\C=O)c3nc4cc(Cl)ccc4o3)cc2)nc(OC)n1 | 0.63% (inactive) |
| COc1cccc(/C=N/NC(=O)CNC(=O)c2ccc(S(=O)(=O)N3CCOCC3)cc2)c1OC | 0.08% (inactive) |
| O=C(CCN1CCN(c2ccccc2)CC1)NNC(=S)Nc1ccccc1 | 1.61% (inactive) |
| O=C(Nc1cccc(F)c1)N1C2CCC1CC(O)(c1cccnc1)C2 (stereo not drawn) | 0.67% (inactive) |
| Cc1noc(C)c1C(=O)OCC(=O)N1CCN(S(=O)(=O)c2ccc3ccccc3c2)CC1 | 0.85% (inactive) |
| NNC(=O)c1ccc(Cl)cc1Cl | 0.33% (inactive) |
| CC(NC(=O)Nc1ccc2c(c1)OCO2)c1ccncc1 (stereo not drawn) | 1.29% (inactive) |
| CCCCN1C(=O)CC(N2CCOCC2)C1=O (stereo not drawn) | -0.32% (inactive) |
| CCN(c1ccccc1)S(=O)(=O)c1ccc(C(=O)Nc2nccs2)cc1 | 0.94% (inactive) |
| Cn1cccc1C(=O)Nc1nccs1 | 66.4% [with zVAD 20 µM] (inactive) |
| CC(=O)Nc1ccc(/C=C/C(=O)c2ccccc2)cc1 | 0.6% (inactive) |

| Compound | viability rescue |
| --- | --- |
| COc1ccc(N2C(=O)C3C(C2=O)C(C(=O)c2ccccc2)N2CCCC32)cc1 (stereo not drawn) | -0.53% (inactive) |
| O=C(c1ccc(F)cc1)C1CCN(Cc2cn[nH]c2-c2ccccc2)CC1 | 0.29% (inactive) |
| COC(=O)Cn1cc(/C=C/[N+](=O)[O-])c2ccccc21 | -0.01% (inactive) |
| NC(=O)c1ccc(NC(=O)COC(=O)c2ccc([N+](=O)[O-])cc2)cc1 | 1.41% (inactive) |
| Cc1cc(C(=O)N2CCC(C(=O)O)CC2)c(C(F)(F)F)o1 | -0.1% (inactive) |
| O=C(COC(=O)/C=C/c1nc2ccccc2s1)Nc1ccccc1Oc1ccccc1 | 0.66% (inactive) |
| CCOC(=O)N1CCN(C(=O)COc2ccc(Cl)cc2C)CC1 | 0.53% (inactive) |
| Cc1cccc(CSc2nc3c(c(=O)n2C)SCC3)c1 | -0.37% (inactive) |
| CCOC(=O)C1(Cc2ccc(Cl)cc2)CCN(C(=O)C2=NNC(=O)CC2)CC1 | -0.11% (inactive) |
| Cc1ccc(NC(=O)C/C(N)=N/O)cc1Cl | 1.11% (inactive) |
| COc1cc([C@H](Cc2ccccc2)NC(C)=O)oc(=O)c1 | -0.39% (inactive) |
| CC(C)C(=O)Nc1ccc2c3c(cccc13)CC2 | 1.59% [with zVAD 20 µM] (inactive) |
| O=C1NC(c2ccccc2)=NC1(Nc1ccccn1)C(F)(F)F (stereo not drawn) | 1.82% (inactive) |
| CCn1c(CN2C(=O)CSc3ccccc32)n[nH]c1=S | 0.15% (inactive) |
| NC(=O)C1(N2CCCCC2)CCN(C2CC(=O)N(Cc3ccc(N4CCCC4=O)cc3)C2=O)CC1 (stereo not drawn) | 0.13% (inactive) |
| CC(=O)Nc1ccc(NC(=S)NC(=O)/C=C/c2ccccc2)cc1 | 80.5% (active) |
| O=C(CC1SCCNC1=O)Nc1ccc(Cl)cc1 (stereo not drawn) | 2.38% (inactive) |
| COC(=O)C1=C(C(=O)OC)[C@@H]2N(C)c3ccccc3[C@@]23C[C@@H](C(=O)OC)N(C(C)=O)C3=N1 | 0.26% (inactive) |
| CCCn1c(SCC(=O)Nc2cccc(C(=O)OCC)c2)nnc1-c1ccoc1C | -0.07% [with zVAD 20 µM] (inactive) |
| CCN1CCCC1CNC(=O)c1cc2c(=O)n(C)c3ccccc3c2n1C (stereo not drawn) | 22.7% [with zVAD 20 µM] (inactive) |
| Cc1ccc(C(=O)Cn2cccn2)cc1 | 1.57% (inactive) |
